The record followed here is PubChem BioAssay (NCI).

The structures appear in SMILES notation. This is part of a sample that, as a whole, favours compounds with a hit. Of some 83,000 tested, about 20% had one in any assay.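 Interpretation: 100, growth as untreated; towards 0, rising growth inhibition; 0, no net growth; 0 to -100, cell death. Compounds scoring below 10 were considered active.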 The source made the active and inactive calls.

The assay deals with HS 578T breast. Description: NCI-60 one-dose screen, 48 h (100 = growth as untreated, 0 = no growth, -100 = all killed). The conditions noted are these: 10 µM unless noted. On the procedure: Growth inhibition of the HS 578T human tumor cell line is measured as a screen for anti-cancer activity. Cells are grown in 96 well plates and exposed to the test compound for 48 hours. Compounds are tested at a single concentration, which is 10^-5 M for most compounds. The reported endpoint is percent growth (GI% or GIPRCNT), where numbers from 0 - 100% represent growth inhibition, and numbers from -100% - 0 represent cell death. For example, a value of 40 represents 60% growth inhibition. A value of 0 means no net growth occurred over the course of the experiment. A value of -40 indicates 40% of cells at the beginning of the experiment died by the end of the experiment. A value of -100 means all cells are dead at the end of the experiment.
NCI-60 Human Tumor Cell Lines Screen was performed using the standard one-dose NCI protocol, which is described in more detail at https://dtp.cancer.gov/discovery_development/nci-60/default.htm.
Compounds with GIPRCNT values below 10 were considered active. Activity score was based on GIPRCNT using the following formula: […]
Score is 0 for GIPRCNT values of 100 or above, 50 for GIPRCNT values of 0, and 100 for GIPRCNT values of -100.
For `Cc1n[nH]c(C)c1-c1c(C)n[nH]c1C`, the growth was -8.48% (active).
`Cc1c(C(=O)NO)sc2ncnc(Nc3ccc(NC(=S)Nc4ccccc4)cc3)c12`: the growth was 105% (inactive).
The value for `Clc1cc(Cl)cc(N2N=C(c3cccc(Nc4ccncc4)c3)CC2c2ccccc2)c1` (stereo not given) was 80.2% (inactive).
With `COc1cccc(NC(=O)c2cccc(-c3cc(=O)c4c(OC)c(OC)c(OC)cc4o3)c2)c1`, the growth was 46.2% (inactive).
The same measure for `COc1cc2nc(-c3ccc(C(F)(F)F)cc3)cc(OCCCN3CCCCC3)c2cc1OC`: 59.1% (inactive); for `COc1cc(C(=O)/C=C/c2c(C)n([O-])c3ccc(Cl)cc3[n+]2=O)cc(OC)c1OC`: 86.3% (inactive); for `O=C(Nc1ccc(Nc2ncccn2)cc1)NC1C=c2ccccc2=CC1` (stereo not given): 100% (inactive).
The same measure for `CCC(C)N(CCNc1cc(OC)cc2cccnc12)CCC(C)C` (stereo not given): 82.9% (inactive); for `O=C(/C=C/c1ccc[nH]1)c1ccc(-n2ccc(C(F)(F)F)n2)cc1`: 100% (inactive); for `[O-][n+]1ccccc1CCN(O)CCc1cccc[n+]1[O-]`: 94.5% (inactive).
On to `COc1ccc(OC)c(/C=C/[C@H]2O[C@@H](C)[C@H](O)[C@@H]2O)c1`, for which the growth is 111% (inactive).
Turning to `O=S(=O)(NCCNc1nccc(-c2c(-c3cccc(F)c3)nc3occn23)n1)c1cccc2ccccc12`, the growth was 64.9% (inactive).
As to `CCN(CC)CCCC(C)Nc1cc(-c2cccc(OC(F)(F)F)c2)nc2ccc(N3CCCC3)cc12` (stereo not given), the growth was -22.3% (active).
The value for `CCCCCCCCOc1ccc(/C=N/Nc2cc(C)nc3ccc(Cl)cc23)cc1` was 46.9% (inactive); that for `CC(C)CN(C(=O)c1ccc(Cl)cc1)c1c(N)n(CC(C)C)c(=O)[nH]c1=O` was 84.8% (inactive); that for `O=C1NC(=O)C(=Cc2cn(Cc3ccccn3)c3ccccc23)C(=O)N1` was 94.7% (inactive).
As to `CC1NC(=S)NC(=O)/C1=C/c1cc(=O)oc2c1ccc1ccccc12` (stereo not given), the growth is 94.4% (inactive).
As for `COc1ccc(C(=O)c2cc3c(N)c(C(=O)Nc4cccc(Br)c4C)sc3nc2C)cc1`, the growth is 12.4% (inactive).
The value for `COc1ccc(/C=C/C(=O)c2ccc(OC)c(OC)c2)cc1O` was 92.6% (inactive); that for `CC1=CC[C@@H]2CC[C@]3(C)[C@H](CC[C@@H]4[C@@]5(C)CCCNC(C)(C)[C@@H]5CC[C@]43C)[C@H]2[C@@H]1C` was 92.9% (inactive).
The value for `COc1ccc(-c2nc(N/N=C/c3cccc(Br)c3)nc(N3CCOCC3)c2C#N)cc1` was 68% (inactive); that for `Clc1cc(Cl)cc(N2N=C(c3cccc(Nc4ccncc4)c3)CC2c2ccc(Br)cc2)c1` (stereo not given) was 46.7% (inactive).
In the case of `O=C(Nc1ccc2cc3ccc(NC(=O)N4CCCCCC4)cc3nc2c1)N1CCCCCC1`, the growth was -33.2% (active).
The same measure for `Cn1c(COC(=O)N2CCCCC2)nc2c(N3CCOCC3)nc(-c3ccccc3)nc21`: -36.1% (active).
The value for `C=Cc1cc[n+](CCCCCCCCCCCC)cc1` was 108% (inactive); that for `COc1ccc(/C=C/c2n[nH]c3ccc(N4CCOC4=O)cc23)cc1` was 2.93% (active); that for `CCn1ccnc1C(=O)/C=C/c1ccc(CC(=O)Nc2ccc(F)cc2)cc1` was 52.5% (inactive).
The same measure for `COc1ccc(-c2nc(SCC(C)C)nc(N/N=C(/C)c3ccc(OC)c(OC)c3)c2C#N)cc1`: 76% (inactive); for `CC(C)Cc1ccc(C(C)C(=O)NCc2ccc(Cn3c(=O)sn(-c4ccc(Cl)cc4)c3=O)cc2)cc1` (stereo not given): 71.8% (inactive); for `OC(c1ccccc1)c1ccccn1` (stereo not given): 91% (inactive).
For `COc1ccc(C(=O)c2cc3c(N)c(C(=O)Nc4cccc5ccccc45)sc3nc2C)cc1`, the growth is 11.3% (inactive).
The value for `COc1cc(NCC(O)CN(CC(C)C)CC(C)C)c2nc(C)ccc2c1` (stereo not given) was 85.1% (inactive).
Turning to `CCCCCCCC(=O)Nc1nc2[nH]c(CN3CCN(Cc4cccc(I)c4)CC3)c(CN3CCN(Cc4cccc(I)c4)CC3)c2c(=O)[nH]1`, the growth is -40.9% (active).
The value for `COc1cccc(CCC(=O)c2cc3c(N)c(C(=O)Nc4cccc(Cl)c4C)sc3nc2C)c1` was 2.96% (active); that for `Fc1ccc(C2CC(c3cccc(Nc4ccncc4)c3)=NN2c2ccc(Cl)cc2)cc1` (stereo not given) was 79.9% (inactive).
The value for `ClCC1(Cn2cnc3c(Cl)nc(Cl)nc32)COC1` was 50.9% (inactive); that for `COc1ccc(CNCCN2C(=O)c3ccc4c5c(ccc(c35)C2=O)C(=O)N(CCNCc2ccc(OC)cc2)C4=O)cc1` was -41.1% (active).
The same measure for `CC1CCN(C(=O)OCc2nc3nc(Cl)nc(N4CCOCC4)c3[nH]2)CC1`: -13.5% (active); for `Cc1cc(C)n(Nc2nc3ccccc3[nH]c2=O)c(=O)c1C#N`: 92.7% (inactive); for `O=C(O)CNC(=O)CN1C(=O)c2ccccc2C1=O`: 113% (inactive).
